Experimental data: PubChem BioAssay AID1159580 (chemical genetic matrix, 2015)
“And” between values parts separate entries of the source, which are not always exact repeats. Equal entries are not always repeated. In all, about 5,500 compounds went through this assay and about 2,000 (36%) were called active. Not shown: some 18% with an inconclusive outcome. Cut-off read from the data, not from the text of the source: active = normalized growth mostly below about 0.91 (no sharp cut-off); inconclusive = no clear call, values can overlap the other calls; inactive = mostly above about 0.92. Some of the results follow.

Assay: chemical genetic growth profiling, strain panel (AID 1159580);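 note: tested at 20 µM; growth read once vehicle control cultures reached saturation at 30 °C; 1 = growth at the plate median or of vehicle wells; lower values mean less growth of the strain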
Conditions: S. cerevisiae deletion strains, growth OD

For `Oc1cccc2cccnc12`, the normalized growth (locus YAL021C, strain ccr4, stronger effect = lower value) was 0.0769 (active), the normalized growth (locus YAL026C, strain drs2, stronger effect = lower value) was 0.0625 (active) and the normalized growth (locus YAL030W, strain snc1, stronger effect = lower value) was 0.0718 (active). For the same compound, the normalized growth (locus YBL061C, strain skt5, stronger effect = lower value) was 0.0722 (active), the normalized growth (locus YBR009C, strain hhf1, stronger effect = lower value) was 0.0681 (active) and the normalized growth (locus YBR021W, strain FUR4, stronger effect = lower value) was 0.0928 (active). The normalized growth (locus YBR023C, strain chs3, stronger effect = lower value) was 0.076 (active), the normalized growth (locus YBR171W, strain sec66, stronger effect = lower value) was 0.076 (active) and the normalized growth (locus YBR229C, strain ROT2, stronger effect = lower value) was 0.0533 (active). For the same compound, the normalized growth (locus YBR231C, strain swc5, stronger effect = lower value) was 0.0897 (active), the normalized growth (locus YBR279W, strain paf1, stronger effect = lower value) was 0.0618 (active) and the normalized growth (locus YCL011C, strain gbp2, stronger effect = lower value) was 0.0567 (active). The normalized growth (locus YCL016C, strain dcc1, stronger effect = lower value) was 0.229 (active), the normalized growth (locus YCL029C, strain bik1, stronger effect = lower value) was 0.738 (active) and the normalized growth (locus YCL061C, strain MRC1, stronger effect = lower value) was 0.064 (active). The normalized growth (locus YCL069W, strain vba3, stronger effect = lower value) was 0.0627 (active), the normalized growth (locus YCR088W, strain abp1, stronger effect = lower value) was 0.0593 (active) and the normalized growth (locus YDL005C, strain med2, stronger effect = lower value) was 0.646 (active). For the same compound, the normalized growth (locus YDL035C, strain GPR1, stronger effect = lower value) was 0.0493 (active), the normalized growth (locus YDL040C, strain nat1, stronger effect = lower value) was 0.476 (active) and the normalized growth (locus YDL074C, strain BRE1, stronger effect = lower value) was 0.0979 (active). For the same compound, the normalized growth (locus YDL101C, strain DUN1, stronger effect = lower value) was 0.869 (active), the normalized growth (locus YDL134C, strain PPH21, stronger effect = lower value) was 0.0515 (active) and the normalized growth (locus YDL185W, strain tfp1, stronger effect = lower value) was 0.0598 (active). The normalized growth (locus YDL192W, strain arf1, stronger effect = lower value) was 0.0601 (active), the normalized growth (locus YDR001C, strain nth1, stronger effect = lower value) was 0.0574 (active) and the normalized growth (locus YDR069C, strain doa4, stronger effect = lower value) was 0.0712 (active). For the same compound, the normalized growth (locus YDR101C, strain arx1, stronger effect = lower value) was 0.375 (active), the normalized growth (locus YDR137W, strain rgp1, stronger effect = lower value) was 0.0843 (active) and the normalized growth (locus YDR159W, strain sac3, stronger effect = lower value) was 0.616 (active). For the same compound, the normalized growth (locus YDR162C, strain NBP2, stronger effect = lower value) was 0.0547 (active), the normalized growth (locus YDR195W, strain ref2) was 0.117 (active) and the normalized growth (locus YDR297W, strain sur2, stronger effect = lower value) was 0.0588 (active). The normalized growth (locus YDR318W, strain mcm21, stronger effect = lower value) was 0.0646 (active), the normalized growth (locus YDR334W, strain swr1, stronger effect = lower value) was 0.0621 (active) and the normalized growth (locus YDR335W, strain msn5, stronger effect = lower value) was 0.0595 (active). For the same compound, the normalized growth (locus YDR388W, stronger effect = lower value) was 0.0582 (active), the normalized growth (locus YDR392W, strain spt3, stronger effect = lower value) was 0.0932 (active) and the normalized growth (locus YDR502C, strain sam2, stronger effect = lower value) was 0.0651 (active). The normalized growth (locus YEL003W, strain gim4, stronger effect = lower value) was 0.0548 (active), the normalized growth (locus YEL037C, strain rad23, stronger effect = lower value) was 0.0582 (active) and the normalized growth (locus YEL061C, strain CIN8 (second series), stronger effect = lower value) was 0.0606 (active). For the same compound, the normalized growth (locus YEL061C, strain CIN8, stronger effect = lower value) was 0.0683 (active), the normalized growth (locus YER015W, strain faa2, stronger effect = lower value) was 0.0643 (active) and the normalized growth (locus YER016W, strain bim1, stronger effect = lower value) was 0.0729 (active). The normalized growth (locus YER110C, stronger effect = lower value) was 0.107 (active), the normalized growth (locus YER111C, strain swi4, stronger effect = lower value) was 0.0869 (active) and the normalized growth (locus YER155C, strain BEM2 (second series), stronger effect = lower value) was 0.0885 (active). For the same compound, the normalized growth (locus YER155C, strain BEM2, stronger effect = lower value) was 0.503 (active), the normalized growth (locus YER167W, strain BCK2, stronger effect = lower value) was 0.0575 (active) and the normalized growth (locus YFR010W, strain ubp6, stronger effect = lower value) was 0.0669 (active). For the same compound, the normalized growth (locus YGL078C, strain dbp3, stronger effect = lower value) was 0.0567 (active), the normalized growth (locus YGL086W, strain mad1, stronger effect = lower value) was 0.0544 (active) and the normalized growth (locus YGL167C, strain pmr1, stronger effect = lower value) was 0.113 (active). The normalized growth (locus YGL173C, strain kem1, stronger effect = lower value) was 0.07 (active), the normalized growth (locus YGL227W, strain vid30, stronger effect = lower value) was 0.0635 (active) and the normalized growth (locus YGL240W, strain doc1, stronger effect = lower value) was 0.0777 (active). For the same compound, the normalized growth (locus YGL248W, strain PDE1, stronger effect = lower value) was 0.0532 (active), the normalized growth (locus YGL253W, strain hxk2, stronger effect = lower value) was 0.0539 (active) and the normalized growth (locus YGR135W, strain pre9, stronger effect = lower value) was 0.0644 (active). The normalized growth (locus YGR252W, strain gcn5, stronger effect = lower value) was 0.152 (active), the normalized growth (locus YHR013C, strain ard1, stronger effect = lower value) was 0.105 (active) and the normalized growth (locus YHR027C, strain rpn1, stronger effect = lower value) was 0.0611 (active). For the same compound, the normalized growth (locus YHR030C, strain SLT2, stronger effect = lower value) was 0.0533 (active) and 0.903 (inactive), the normalized growth (locus YHR079C, strain IRE1 (second series), stronger effect = lower value) was 0.0905 (active) and the normalized growth (locus YHR079C, strain IRE1, stronger effect = lower value) was 0.908 (inactive). The normalized growth (locus YHR094C, strain hxt1, stronger effect = lower value) was 0.0596 (active), the normalized growth (locus YHR129C, strain ARP1, stronger effect = lower value) was 0.576 (active) and the normalized growth (locus YHR142W, strain chs7, stronger effect = lower value) was 0.0731 (active). For the same compound, the normalized growth (locus YHR200W, strain rpn10, stronger effect = lower value) was 0.0598 (active), the normalized growth (locus YIL066C, strain RNR3, stronger effect = lower value) was 0.156 (active) and the normalized growth (locus YIL073C, strain SPO22, stronger effect = lower value) was 0.0972 (active). For the same compound, the normalized growth (locus YIL125W, strain kgd1, stronger effect = lower value) was 0.0587 (active), the normalized growth (locus YIR030C, strain dcg1, stronger effect = lower value) was 0.0603 (active) and the normalized growth (locus YJL092W, strain hpr5, stronger effect = lower value) was 0.058 (active). For the same compound, the normalized growth (locus YJL095W, strain BCK1 (second series), stronger effect = lower value) was 0.09 (active), the normalized growth (locus YJL095W, strain BCK1, stronger effect = lower value) was 0.165 (active) and 0.93 (inactive) and the normalized growth (locus YJL115W, strain asf1, stronger effect = lower value) was 0.0712 (active). For the same compound, the normalized growth (locus YJL129C, strain trk1, stronger effect = lower value) was 0.0863 (active), the normalized growth (locus YJL134W, strain LCB3, stronger effect = lower value) was 0.388 (active) and the normalized growth (locus YJL154C, strain vps35, stronger effect = lower value) was 0.0589 (active). For the same compound, the normalized growth (locus YJL164C, strain tpk1, stronger effect = lower value) was 0.0791 (active), the normalized growth (locus YJL166W, strain qcr8, stronger effect = lower value) was 0.0604 (active) and the normalized growth (locus YJL168C, strain set2, stronger effect = lower value) was 0.0577 (active). For the same compound, the normalized growth (locus YJL187C, strain SWE1 (second series), stronger effect = lower value) was 0.057 (active), the normalized growth (locus YJL187C, strain SWE1, stronger effect = lower value) was 0.101 (active) and the normalized growth (locus YJR043C, strain POL32, stronger effect = lower value) was 0.0576 (active). The normalized growth (locus YJR066W, strain TOR1, stronger effect = lower value) was 0.871 (inactive).
